Assay outcomes as filed in PubChem BioAssay.
KCNQ2 pot = potentiators of rat KCNQ2 potassium channel. CHO-K1 KCNQ2, FluxOR thallium flux fluorescence; active compounds read high. B-score at 10 µM. 310,000 tested, 0.54% active;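 active means fluorescence ratio B-score at least 3 SD of library B-scores, with initial fluorescence B-score within 3 of them, cut at about 5.3 in these data; same plate scores as AID 2156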;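 further: B-score of peak minus minimum over baseline fluorescence ratio after K+ and Tl+ stimulus; positive B-score means potentiation of KCNQ2 with more thallium influx and brighter signal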
Target sequence (O88943 whole entry, looked up): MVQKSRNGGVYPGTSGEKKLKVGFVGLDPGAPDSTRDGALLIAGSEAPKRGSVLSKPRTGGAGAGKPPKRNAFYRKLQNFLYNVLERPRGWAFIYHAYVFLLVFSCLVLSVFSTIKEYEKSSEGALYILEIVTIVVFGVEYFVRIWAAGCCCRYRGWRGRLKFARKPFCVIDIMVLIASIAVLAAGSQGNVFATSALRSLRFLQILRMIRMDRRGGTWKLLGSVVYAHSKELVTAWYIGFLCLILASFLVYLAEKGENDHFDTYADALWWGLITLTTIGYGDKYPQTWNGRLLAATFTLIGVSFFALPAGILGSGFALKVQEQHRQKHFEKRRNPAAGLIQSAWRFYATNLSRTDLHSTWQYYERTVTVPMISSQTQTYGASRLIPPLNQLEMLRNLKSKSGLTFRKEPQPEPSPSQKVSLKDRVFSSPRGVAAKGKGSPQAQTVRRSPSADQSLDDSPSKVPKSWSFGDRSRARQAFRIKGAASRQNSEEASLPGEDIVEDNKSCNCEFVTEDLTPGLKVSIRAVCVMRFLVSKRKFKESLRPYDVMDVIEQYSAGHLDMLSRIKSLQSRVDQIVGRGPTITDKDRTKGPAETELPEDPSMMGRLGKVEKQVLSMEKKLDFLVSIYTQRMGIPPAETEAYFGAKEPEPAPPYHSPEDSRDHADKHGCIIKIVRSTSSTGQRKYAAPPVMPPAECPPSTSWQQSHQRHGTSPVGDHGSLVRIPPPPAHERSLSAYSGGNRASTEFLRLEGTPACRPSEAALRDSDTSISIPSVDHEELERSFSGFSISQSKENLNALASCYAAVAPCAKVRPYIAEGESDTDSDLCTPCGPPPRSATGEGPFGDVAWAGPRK
KCNQ2 block = KCNQ2 (rat) channel inhibition; O88943; CHO-K1 KCNQ2, FluxOR thallium flux, 20 min; active compounds read low; B-score at 10 µM; 310,000 tested, 1.1% active; AID 2156;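 active means fluorescence ratio B-score at most minus 3 library SDs, with starting brightness B-score within 2 library SDs, cut at about -5.5 in these data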
Numbers stand for hits; 0 = inactive; - = not tested or not shown. An excerpt weighted towards active compounds, which were near 1.6% of everything screened.

SMILES	KCNQ2 pot	KCNQ2 block
O=C(OC(C(=O)Nc1ccc(Cl)c(C(F)(F)F)c1)c1ccccc1)C1=COCCO1 (stereo not drawn)	-	0
N#CC(C(=O)NC1CCCCC1)c1nc2ccccc2nc1N1CCN(c2ccc(F)cc2)CC1 (stereo not drawn)	0	-5.8
Cc1nc(C/C(=N\N)c2ccc(O)cc2O)cs1	-	0
Cc1cc(S(=O)(=O)N2CCCc3ccccc32)ccc1-n1cnnn1	0	0
Cc1ccccc1CC1(CO)CCCN(Cc2nc(-c3cccs3)oc2C)C1 (stereo not drawn)	-	0
COc1cc(/C=C(\NC(C)=O)C(=O)NC(C)(C)C)ccc1OC(C)=O	-	0
CC1CCN(c2cc(N)c(Cl)cc2[N+](=O)[O-])CC1	0	-6.5
Cc1ccc(C(=O)CC(=O)c2ccccc2)cc1	0	0
CC(C)(C)OC(=O)N1CC=C2C(C#N)=C(N)C(C#N)(C#N)C(c3cccs3)C2C1 (stereo not drawn)	0	-6.2
COc1cccc(N2CCN(C(=O)C3CCCN(c4ncnc5c4nc4n5CCCCC4)C3)CC2)c1 (stereo not drawn)	-	0
CCC(Oc1ccccc1)C(=O)Nc1ccccc1N1CCCCC1 (stereo not drawn)	-	0
Cc1cccc(NC(=O)c2nc(-c3ccccc3)n(-c3ccccc3)n2)c1C	0	-8.2
COc1ccc(NC(=O)c2c(-c3ccccc3)noc2C)c(OC)c1	-	0
O=C(Nc1ccc(N2CCOCC2)cc1N1CCOCC1)c1ncoc1-c1cccc(F)c1	-	0
COc1ccc(Cn2nnnc2C(c2cc3cc(C)ccc3[nH]c2=O)N2CCN(C)CC2)cc1 (stereo not drawn)	-	0
CCCOc1ccccc1NC(=O)c1c(-c2ccccc2)noc1C	0	-6.1
O=C(Nc1ccc2c(c1)CCC2)c1cccc(F)c1	7.3	0
COc1ccc(O)c(/C=N/NC(=O)c2cc(=O)[nH]c3ccccc23)c1	-	0
COCCCNC(=S)N1CCN(c2nc(-c3ccccc3)cs2)CC1	0	0
Cc1ccc(SC[C@H](c2ccccc2)N2CCN(CCc3ccccc3)CCC2=O)cc1	0	-6.1
CCOC(=O)c1cnc(SCC(=O)N2CCOCC2)nc1N	0	0
Cc1ccc(S(=O)(=O)N=S(CC2CC2(Cl)Cl)CC2CC2(Cl)Cl)cc1 (stereo not drawn)	0	0
CCN(CC)S(=O)(=O)c1cc(-c2nnc(-c3ccc(Br)cc3)o2)ccc1Br	0	-7
CCCC(C(=O)Nc1cc(S(=O)(=O)N2CCOCC2)ccc1OC)c1ccccc1 (stereo not drawn)	-	0
O=C(/C=C/c1ccc(S(=O)(=O)N2CCOCC2)cc1)NCc1ccccc1Cl	-	0
SMILES	KCNQ2 pot	KCNQ2 block
CN(Cc1cccnc1)Cc1c(C(=O)N2CCc3ccccc3C2)nc2ccc(Cl)cn12	-	0
COc1ccc(CNC(=O)c2nn(-c3ccccc3)cc2OC)cc1	0	0
COc1ccc(OC)c(NS(=O)(=O)c2cc3c4c(c2)CCN4C(=O)CC3)c1	0	0
COc1ccc(CN2CCN(C(=O)CC(C)C)CC2)cc1Br	-	0
Cc1cc(S(=O)(=O)NCc2ccco2)c(C)cc1Cl	-	0
CC1CCN(c2oc(Cc3cccc4ccccc34)nc2C#N)CC1	0	-5.9
Cc1ccc(S(=O)(=O)NCC2COc3ccccc3O2)cc1 (stereo not drawn)	-	0
COc1ccccc1C(=O)NCC(=O)N/N=C/c1cn[nH]c1-c1ccccc1	0	0
O=C(CN(Cc1ccco1)S(=O)(=O)c1cccs1)Nc1ccccc1C(F)(F)F	0	-7
CC(NC(=O)Cn1nnc(-c2ccncc2)n1)c1ccccc1 (stereo not drawn)	0	0
O=C1N/C(=N/N=C/c2ccccc2)SC1(c1ccccc1)c1ccccc1	0	0
O=C(c1ccc(Cl)c(Cl)c1)N1CCC(=O)N(C(COCc2ccc(Cl)cc2)Cc2ccccc2)CC1 (stereo not drawn)	0	-5.9
O=C(Cn1c(=O)n(Cc2ccc3c(c2)OCO3)c(=O)c2ccccc21)N1CCCc2ccccc21	-	0
O=C(Cc1cccc2ccccc12)Nc1ccc(O)cc1C(=O)O	-	0
COc1ccc(C(=O)Nc2nc3cc4c(cc3s2)OCCO4)c(OC)c1	0	0
CC(C)(C)n1nnnc1C(c1cccs1)N(Cc1cccnc1)Cc1ccccc1Cl (stereo not drawn)	0	-6.2
COC(=O)c1ccn(Cc2ccccc2Cl)n1	0	0
CC(C)(C)NC(=O)c1cc(-c2ccc3c(c2)OCO3)nc2ccccc12	0	-5.6
CCOC(=O)CC1(NC(=O)C2CCC(=O)N(C3CC3)C2)CCCCC1 (stereo not drawn)	-	0
CC(C(=O)N1CCc2ccccc2C1)N1C(=O)c2ccccc2C1=O (stereo not drawn)	0	0
Cc1cccc2c1-c1sc(C(=O)N3CCc4ccccc4C3)cc1CO2	0	-5.6
O=C(OCc1nnc(-c2ccccc2)o1)c1cn(-c2ccccc2)nc1-c1ccccc1	0	-6.2
COCCN1C(=O)/C(=C/c2ccc(OCc3ccc(C(=O)O)cc3)c(OC)c2)SC1=Nc1ccccc1	0	-6.1
C(#Cc1ccccc1)CN1CCCCC1	6.3	0
CC(=O)Nc1cc2nc(C)n(Cc3ccccc3[N+](=O)[O-])c2nc1C	-	0
SMILES	KCNQ2 pot	KCNQ2 block
CN(CCOc1ccccc1)CC(=O)Nc1cccc(Br)c1	0	-6.3
Oc1c(Cl)cc(Cl)cc1C=Nc1ccc(N2CCOCC2)cc1	0	0
O=C1c2ccccc2C(=O)N1CC1c2ccccc2CCN1C(=O)C1CCCCC1 (stereo not drawn)	0	-6.9
COc1ccc(C2=Nc3ccc(Br)cc3C(c3ccccc3)N2CC(=O)NN)cc1 (stereo not drawn)	7.8	0
O=C(NN=C1c2ccccc2-c2ccccc21)c1cccc(Br)c1	17	0
O=C(C1=C[C@@H](c2ccc(C(F)(F)F)cc2)C[C@@H](OCc2ccc(CO)cc2)O1)N1CCN(Cc2ccc3c(c2)OCO3)CC1	-	0
C=C(C)C(=O)Nc1cccc(C2=NOC3(C2)C[C@@H](C(N)=O)N(C(=O)CC(c2ccccc2)c2ccccc2)C3)c1 (stereo partly drawn)	-	0
CCOC(=O)c1nnc(-c2ccc(C)cc2)nc1Oc1ccc(Cl)cc1Cl	0	-6
CCOC(=O)C1C(=O)C=C(c2cccs2)CC1c1ccccc1 (stereo not drawn)	-	0
COC(=O)C1=C2c3[nH]c4ccccc4c3CCN2C(=O)CC1	-	0
O=C(c1ccc(Cl)c(Cl)c1)N1CCC(=O)N(C(COCc2cccc(Cl)c2)Cc2ccccc2)CC1 (stereo not drawn)	0	-6.2
O=C(Nc1ccon1)Nc1cccc(Cl)c1Cl	0	0
COc1cccc(-n2c(SCC(N)=O)nc3ccccc3c2=O)c1	0	0
CCCc1cc(C(=O)NC2CCCCC2)no1	0	0
Cc1ccc(-c2cc(C(=O)NCc3ccco3)c3ccccc3n2)o1	-	0
COc1ccc(C2C(C#N)=C(N)N(c3ccccc3C#N)C3=C2C(=O)CCC3)cc1CN1CCCC1 (stereo not drawn)	-	0
Cc1ccc(Nc2nnc(C)c3ccccc23)c(C)c1	-	0
COc1cc(/C=C2\SC(=Nc3ccccc3)N(Cc3ccco3)C2=O)ccc1OC(C)C(=O)O (stereo not drawn)	-	0
c1ccc2sc(SCc3ccc(-c4nnco4)cc3)nc2c1	0	-7.1
COc1ccccc1N=Cc1c(C)[nH]n(-c2ccc(C)cc2C)c1=O	-	0
COc1ccc(OC2CCN(S(=O)(=O)c3cccc(F)c3)CC2)cc1	-	0
Cc1nnc(Cn2cnc3c2c(=O)n(C)c(=O)n3C)o1	0	0
